In all, about 310,000 compounds went through this assay and about 14,000 (4.5%) showed an effect of 50% or more. Effects have a minus sign here. This is one part of a sample in which strong results are shown more often than they occur.
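Note: peak tail current of the secondary pulse compared with the same well before compound.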

Sequence of human ether-à-go-go-related gene (hERG) potassium channel (Q12809 whole entry, looked up): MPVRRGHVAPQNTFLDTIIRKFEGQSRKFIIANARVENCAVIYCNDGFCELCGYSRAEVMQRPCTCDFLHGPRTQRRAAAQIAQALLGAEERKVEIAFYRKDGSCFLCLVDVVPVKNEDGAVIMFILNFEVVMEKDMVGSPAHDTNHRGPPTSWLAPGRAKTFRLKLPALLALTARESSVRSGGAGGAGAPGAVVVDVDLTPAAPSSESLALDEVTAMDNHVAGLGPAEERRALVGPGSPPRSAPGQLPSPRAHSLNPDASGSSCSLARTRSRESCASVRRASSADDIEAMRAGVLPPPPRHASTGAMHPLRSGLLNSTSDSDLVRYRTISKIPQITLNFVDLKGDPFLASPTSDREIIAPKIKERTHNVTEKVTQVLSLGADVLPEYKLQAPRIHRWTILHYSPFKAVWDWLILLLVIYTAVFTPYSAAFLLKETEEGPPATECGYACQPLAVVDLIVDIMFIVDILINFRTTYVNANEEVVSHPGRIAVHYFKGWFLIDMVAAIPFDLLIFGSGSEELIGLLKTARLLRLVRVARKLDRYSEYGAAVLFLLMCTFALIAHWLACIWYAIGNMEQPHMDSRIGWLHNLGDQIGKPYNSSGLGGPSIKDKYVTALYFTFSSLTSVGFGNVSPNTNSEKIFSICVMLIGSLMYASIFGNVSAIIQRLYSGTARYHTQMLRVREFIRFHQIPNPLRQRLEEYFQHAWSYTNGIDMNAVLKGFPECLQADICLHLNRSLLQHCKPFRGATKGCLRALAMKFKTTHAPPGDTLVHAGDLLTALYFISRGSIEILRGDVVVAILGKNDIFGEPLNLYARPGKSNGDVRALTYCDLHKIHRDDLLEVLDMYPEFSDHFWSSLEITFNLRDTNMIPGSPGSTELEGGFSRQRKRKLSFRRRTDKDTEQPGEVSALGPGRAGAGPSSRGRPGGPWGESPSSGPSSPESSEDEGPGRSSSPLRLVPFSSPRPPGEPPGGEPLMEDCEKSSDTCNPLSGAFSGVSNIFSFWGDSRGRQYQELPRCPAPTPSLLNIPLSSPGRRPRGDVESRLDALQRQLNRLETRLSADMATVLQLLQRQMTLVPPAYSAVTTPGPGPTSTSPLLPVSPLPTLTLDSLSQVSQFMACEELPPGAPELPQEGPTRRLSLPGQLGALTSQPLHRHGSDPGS

The assay concerns the target human ether-à-go-go-related gene (hERG) potassium channel (human, UniProt Q12809). The experiment in a line: primary screen, population patch clamp on CHO cells stably expressing hERG; higher = less effect of the substance.
For the molecule `Cc1ccc(C(=O)N2CCN(c3ccc([N+](=O)[O-])c(NCc4cccnc4)c3)CC2)cc1`, the “hERG current change (%, negative = inhibition) at 10uM” value is -59.4%.
Consider `O=C(OCc1ccccc1F)c1cc([N+](=O)[O-])ccc1N1CCOCC1`, for which the “hERG current change (%, negative = inhibition) at 10uM” value stood at -47.9%.
As for `COc1ccc(N2C(=O)CCC(C(=O)N3CCN(c4ccccn4)CC3)C2c2ccc(F)cc2)cc1` (stereo not shown), the “hERG current change (%, negative = inhibition) at 10uM” value is recorded as -48.2%.
Under `COc1ccc(OC)c(C(=O)c2c(C)oc3cc([N+](=O)[O-])c(O)c([N+](=O)[O-])c23)c1` stands 13.3%; under `CCN(CC)CCNC(=O)C(C)c1nn(C)c(=O)c2ccccc12` (stereo not shown), 8.67%; under `C=CCn1c(SCn2nnc3ccccc3c2=O)nnc1-c1ccc(Cl)cc1`, -61.2%.
With `O=C(c1ccc(F)cc1)C1CCN(C(=O)c2ccncc2)CC1`, the “hERG current change (%, negative = inhibition) at 10uM” value is reported as -22.4%.
Under `O=C(NCCCn1ccnc1)c1ccc(Cl)s1` stands 5.72%; under `N=c1c(C(=O)NCC2CCCO2)cc2c(=O)n3ccccc3nc2n1Cc1ccccc1` (stereo not shown), -75.3%; under `COc1cc2nc(Nc3cccc(F)c3)nc(N)c2cc1OC.Cl`, -17.7%.
Consider `CCN(CC)CCN(C(=O)c1ccc2ncsc2c1)c1nc2cc3c(cc2s1)OCO3.Cl`, for which the “hERG current change (%, negative = inhibition) at 10uM” value is -61.8%.
Under `O=C1C(NS(=O)(=O)c2cccs2)=C(N2CCOCC2)C(=O)c2ccccc21` stands -40.8%; under `O=C(COc1ccc(S(=O)(=O)NC2CCCCC2)cc1)NC1CCCCC1`, -54.1%.
For `CN(CC(=O)Nc1ccc(Cl)cc1)CC(=O)Nc1cc(Cl)ccc1C#N`, the “hERG current change (%, negative = inhibition) at 10uM” value is -38.4%.
For `CCCc1cc(=O)oc2c(CN(CC)CC)c(O)c(Cl)cc12`, the “hERG current change (%, negative = inhibition) at 10uM” value is listed as -39.8%.
On to `O=C(N/N=C/C=C\c1ccco1)c1cccnc1`, for which the “hERG current change (%, negative = inhibition) at 10uM” value is 8.4%.
As to `CCN(C1CCCCC1)S(=O)(=O)c1ccc(S(=O)(=O)NCc2ccncc2)cc1`, the “hERG current change (%, negative = inhibition) at 10uM” value is reported as -4.63%.
Next, `CCCCCCCNC(=O)C1(CC2CC(c3ccccc3)=NO2)CCNCC1` (stereo not shown): -58.8%; `Cc1ccc(C(=O)Nc2ccc(Cl)cn2)cc1S(=O)(=O)N1CCOCC1`: -51.4%.
As for `Cc1ccnc(NC(=O)C2CCN(S(=O)(=O)c3ccc(C)c(C)c3)CC2)c1`, the “hERG current change (%, negative = inhibition) at 10uM” value worked out at 4.97%.
Next, `Cc1occc1C(=O)N1CCCC(Nc2ccc(F)cc2)C1` (stereo not shown): -3.68%; `CC1(C)CC2(CC(c3ccccc3)Oc3cc(O)ccc32)NC(=O)N1` (stereo not shown): 3.54%; `CN(C)c1ccc(NC(=O)N2CCOCC2)cc1`: -3.34%.
Under `Cc1ccc(S(=O)(=O)N(CC(=O)Nc2ccccc2C(=O)O)c2ccc(Cl)cc2)cc1` stands 13.6%; under `CCOc1ccccc1N1CCN(C(=O)c2cc3c(C)cc(C)cc3[nH]2)CC1`, -4.74%.
Next, `O=C1NC(c2ccccc2)=C(c2ccc3ccccc3n2)C(c2ccccc2)N1` (stereo not shown): 6.13%; `COCC(C)NS(=O)(=O)c1ccccc1` (stereo not shown): 12.7%; `COc1ccc(S(=O)(=O)N2CCc3ccccc32)cc1C(=O)Nc1ccc(C(N)=O)cc1`: 9.8%.
On to `COc1ccc2cc(C(c3nnnn3Cc3ccc(F)cc3)N3CCCCCC3)c(=O)[nH]c2c1` (stereo not shown), for which the “hERG current change (%, negative = inhibition) at 10uM” value is reported as -23.3%.
For `CC1CN(CCOc2cccc(Oc3ccccc3)c2)CC(C)O1.O=C(O)C(=O)O` (stereo not shown), the “hERG current change (%, negative = inhibition) at 10uM” value is 5.01%.
Under `CCC(C)Nc1nc2c(c(=O)n(C)c(=O)n2C)n1Cc1ccc(Cl)cc1` (stereo not shown) stands -7.45%; under `CCN(CC)CCSc1nc(O)c(Cc2ccccc2)c(=O)n1-c1ccccc1.Cl`, 15.8%.
For the molecule `COc1ccc(-c2[nH]ncc2CN2CCCN(C(=O)c3ccco3)CC2)cc1F`, the “hERG current change (%, negative = inhibition) at 10uM” value was -55.2%.
Next, `COc1ccc(CN(CC(=O)NCc2ccccc2)C(=O)c2csnn2)cc1`: -26.6%.
`O=C(CSc1nc(=O)n(CCN2CCOCC2)c2c1CCCC2)Nc1ccc([N+](=O)[O-])cc1`: the “hERG current change (%, negative = inhibition) at 10uM” value is on record as -67.6%.
With `O=C(C1=C[C@H](c2coc3ccccc3c2=O)C[C@H](OCc2ccc(CO)cc2)O1)N1CCN(Cc2ccccc2)CC1`, the “hERG current change (%, negative = inhibition) at 10uM” value is given as -61.7%.
Next, `O=C(Nc1cccc(-c2cccc(Cl)c2)c1)C1CCN(CC2CCOC2)CC1` (stereo not shown): -77.2%; `COc1ccccc1NC(=O)C1CCCN(c2nc(C)cc(C)n2)C1` (stereo not shown): -10%.
Under `Cc1nc(N=Nc2ccc(O)cc2)n[nH]1` stands 7.01%; under `CCc1ccc(Nc2n[n+](-c3ccccc3)c(-c3ccc(OC)c(Br)c3)s2)cc1.[Cl-]`, -44%.
Under `COc1ccc(NC(=O)c2sc3ncnc(N4CCN(c5ccccn5)CC4)c3c2C)cc1Cl` stands -23%.
In the case of `CCCCN1C(Nc2ccccc2)=NC[C@@H]1CC(C)C`, the “hERG current change (%, negative = inhibition) at 10uM” value was -34.5%.
Under `CCN(CC)CC(=O)NC1CCCc2c1cnn2-c1cc(F)cc(F)c1` (stereo not shown) stands -9.77%.

The values above are taken from article PMC4336329 (PLoS ONE, 2015).
